Sampled rows, rich in hits. Any-hit rate of the full collection: about 12%.
Sfp inh: qHTS Assay for Inhibitors of Bacillus subtilis Sfp phosphopantetheinyl transferase (PPTase) | 3.5% of 310,000 active | Biochemical Sfp PPTase activity, qHTS | 4'-phosphopantetheinyl transferase ffp (Bacillus subtilis), Q9F4F7 | AID 1490, 2009 | Potency, µM, for inactives: largest response in the series, negative = inhibition, actives largely listed as inhibitors;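 also: the enzyme is Sfp with the accession as filed and its product quenches rhodamine fluorescence; 0% = enzyme reaction without inhibitor and -100% = no enzyme wells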
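With Hepes-Na pH 7.6 buffer containing 10 mM MgCl2, Sfp (15 nM) modified BHQ-2-YbbR (12.5 uM) using rhodamine-CoA (5 uM). Two reads 30 minutes apart at 525/598 nm yielded each well's rate.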
BAZ2B inh: qHTS Assay for Inhibitors of BAZ2B; AlphaScreen BAZ2B-H3K14Ac peptide displacement; Potency, µM (highest dose often 114 µM), for the others: at the highest dose activity change, negative = inhibition, hits mostly inhibitors; 4.4% of 360,000 active; AID 504333, 2011; also: % is scaled to controls: 0 for no effect and ±100 for the full control effect; nearly all actives have a fitted effect of over 60% in size
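BAZ2B (50 nM) with biotin-H3(5-23)K14Ac peptide (50 nM) in PBS pH 7.4, 0.01% Tween-20, preformed 30 min, then compound 30 min at room temperature; top concentration 110uM. AlphaScreen streptavidin donor/nickel chelate acceptor beads (10 ug/mL final), 20 min dark, signal read.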
JMJD2A Tudor inh: qHTS Assay for Inhibitors of JMJD2A-Tudor Domain. Lysine-specific demethylase 4A (Homo sapiens), O75164. AlphaScreen JMJD2A-Tudor / H3K4me3 peptide binding. Potency, µM (highest dose often 114 µM), for the others: at the top dose activity change, negative = inhibition, actives largely listed as inhibitors. 4.4% of 390,000 active. AID 504339, 2011; also: % is scaled to controls: 0 for no effect and ±100 for the full control effect; nearly all actives have a fitted effect of over 50% in size
HP1b binding inh: HTS for Inhibitors of HP1-beta Chromodomain Interactions with Methylated Histone Tails; Chromobox protein homolog 1 (Homo sapiens), P83916; AlphaScreen HP1-beta / biotin-H3K9me3 peptide binding; Potency, µM (doses to about 114 µM), for the others: at the top dose activity change, negative = inhibition, usual class: inhibitors; 0.56% of 390,000 active; also: nearly all actives have a fitted effect of over 70% in size
Target sequence (P83916 whole entry, looked up): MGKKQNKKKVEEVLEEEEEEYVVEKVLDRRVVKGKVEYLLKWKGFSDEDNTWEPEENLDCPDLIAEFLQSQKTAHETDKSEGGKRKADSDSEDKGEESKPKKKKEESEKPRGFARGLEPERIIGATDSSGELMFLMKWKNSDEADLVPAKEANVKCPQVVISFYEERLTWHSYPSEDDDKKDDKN
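AlphaScreen: HP1-beta (50 nM) preformed 30 min with biotin-H3(1-18)K9me3 peptide (50 nM) in PBS pH 7.4, 0.01% Tween-20. Compound added for 30 min at RT, then streptavidin donor/nickel chelate acceptor beads (10 ug/mL) for 30 min.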
G9a block: qHTS Assay for Inhibitors of Histone Lysine Methyltransferase G9a | Histone-lysine N-methyltransferase EHMT2 (Homo sapiens), Q96KQ7 | G9a H3K9 monomethylation, AlphaScreen, 2 h | Potency, µM (titrated, usually from 102 µM), for the others: at the highest dose activity, negative = inhibition, actives largely listed as inhibitors | 8.8% of 350,000 active; also: % is scaled to controls: 0 for no effect and ±100 for the full control effect; nearly all actives have a fitted effect of over 75% in size
Target sequence (Q96KQ7 913-1193 limits assumed): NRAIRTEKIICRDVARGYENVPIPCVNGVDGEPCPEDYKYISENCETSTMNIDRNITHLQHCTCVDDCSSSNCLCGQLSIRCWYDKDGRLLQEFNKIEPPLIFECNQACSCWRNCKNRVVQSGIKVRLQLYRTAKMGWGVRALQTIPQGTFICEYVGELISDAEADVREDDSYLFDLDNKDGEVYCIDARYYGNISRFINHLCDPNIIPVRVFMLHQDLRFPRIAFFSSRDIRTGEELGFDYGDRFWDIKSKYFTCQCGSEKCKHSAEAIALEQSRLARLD
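AlphaScreen read-out: biotin-H3K9 peptide (500 nM) methylation by 20 nM enzyme with 20 uM SAM, 2 h at room temperature after 15 min compound preincubation; anti-monomethyl H3K9 antibody plus donor/acceptor beads, 10 min dark.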
* = called active by the depositor; ? = inconclusive; / = not tested or not shown; ! = not active in a repeat; [ ] = remark or other dose. Calls follow the shape of the dose curve; as a rule, active = well fitted curve in the direction sought with a large enough effect; inconclusive = small, poorly fitted or top-dose-only effect, or another doubt; inactive = no such curve, though single readings can be large; an effect the other way counts as inactive or inconclusive. Potency is read from the fitted curve at half-maximal effect.

SMILES	Sfp inh	BAZ2B inh	JMJD2A Tudor inh	HP1b binding inh	G9a block
CCOC(=O)C1=C(CSc2nc(CC)c(C)cc2C#N)OC(N)=C(C#N)C1c1ccc(OC)cc1 (stereo not drawn)	7.9µM*	-25%	32µM*	21%	4.5µM*
O=C1N=C(N2CCOCC2)S/C1=C/c1ccc(-c2ccccc2Cl)o1	-2%	12%	-19%	13%	-14%[59 µM]
COCCCNC(=S)Nc1ccc(C)cc1	10%	-1%	4%	14%	4%
Cc1oc(C(=O)O)cc1COc1cccc2ccccc12	15%	-31%	-24%	-3%	?
COc1cccc2cc(C(=O)C3=C(O)C(=O)N(CCN(C)C)C3c3ccc(F)cc3)oc12 (stereo not drawn)	6%	-11%	-31%	24%	50µM*
FC(F)(F)c1cccc(NC(=S)NNC(=S)Nc2cccc(C(F)(F)F)c2)c1	25µM*	?	/	/	35µM*
CC1CCN(C(=O)c2ccc(S(=O)(=O)NCc3ccco3)cc2)CC1	-1%	-2%	0%	14%	-4%[59 µM]
C[n+]1ccccc1/C=C1\Sc2ccccc2N1CCO	7%	?	?	33%	50µM*
COc1cccc(-c2nc(SCC(=O)Nc3nc(-c4ccccc4)c(C)s3)[nH]c(=O)c2C#N)c1	12%	?	-31%	8%	?
O=C1CN(C(=O)c2ccccc2Cl)c2ccccc2N1	16%	6%	-13%	29%	4%
CCN(CC)c1ccc(C(=O)Nc2cccc(F)c2)cc1	17%	-7%	-17%	19%	-13%[59 µM]
Cc1oc2c(cc(NS(=O)(=O)c3ccc(F)cc3)c3ccccc32)c1C(=O)O	3%	-32%	-35%	?	?
Cc1cc(C)cc(N(C(=O)c2ccc(Br)o2)C2C=CS(=O)(=O)C2)c1 (stereo not drawn)	12%	-12%	-12%	10%	-23%
CC(C)NS(=O)(=O)c1ccc(OCC(=O)NCc2ccco2)cc1	23%	-14%	-17%	1%	-5%
Nc1cc(=O)[nH]c(=O)n1Cc1ccccc1	11%	-4%	-21%	32%	12%
Cc1ccc(-c2ccc(CCC(=O)O)n2C(C)C)cc1	17%	?	-30%	-3%	79µM*
CCN(C(=O)c1cc2c(=O)n3ccccc3nc2n1CCCOC)C1CCCCC1	-1%	13%	28%	63%	-4%[0.0925 µM]
Cc1ccc(NCc2nnc(SCC(=O)NCc3ccco3)n2CC2CCCO2)cc1Cl (stereo not drawn)	-11%	-39%	79µM*	-22%	?
COCCNC(=O)CSc1ccc(Cl)cc1	18%	-17%	10%	43%	0%[59 µM]
COC(=O)C(NC(=O)c1ccccc1Cl)(Nc1ncc(S(=O)(=O)c2ccc([N+](=O)[O-])cc2)s1)C(F)(F)F (stereo not drawn)	15%	?	?	-21%	?
CCOC(=O)CSc1cc(CS(C)(=O)=O)nc(-c2ccccn2)n1	-13%	-16%	-16%	-2%	35%
CCOC(=O)c1c(NC(=O)Cc2cccs2)sc(C(=O)NC2CCCC2)c1C	27%	6%	-8%	10%	11%[59 µM]
O=[N+]([O-])c1cccc(C2CC(c3ccccc3)=NN2c2ccccc2)c1 (stereo not drawn)	1%	?	28µM*	?	32µM*
CC(=O)c1ccc(-n2c(CCC(=O)O)ccc2-c2ccc(Cl)cc2)cc1	2%	?	-31%	-4%	40µM*
Cn1c(N)c(C(=O)CSc2ncn[nH]2)c(=O)n(C)c1=O	4%	3%	-2%	29%	1%
SMILES	Sfp inh	BAZ2B inh	JMJD2A Tudor inh	HP1b binding inh	G9a block
COc1cccc(/C=C2/NC(=O)N(CC(=O)Nc3ccc(C)cc3)C2=O)c1OCc1cccc(C(=O)O)c1	?	25µM*	?	?	?
CCNC(=S)NNC(=O)c1cc(C2CC2)nc2ccccc12	18%	-1%[57.1 µM]	2%	21%	17%
COc1ccc(-c2nc(SCC(=O)NCc3ccco3)c(-c3ccccc3)[nH]2)cc1OC	?	?	?	-12%	45µM*
O=C(COc1cccc(C(F)(F)F)c1)Nc1nnc(C2CC2)s1	/	/	-10%	37%	/
Oc1ccc(O)c(Cc2nc3ccccc3[nH]2)c1	35µM*	-34%	10µM*	?	3.2µM*
CCOC(=O)CSc1nnc(C)c(=O)[nH]1	5%	5%	1%	12%	3%[12.7 µM]
O=C(CCCCl)NC(=S)Nc1ccc(CN2CCOCC2)cc1	-7%	-19%	4%	37%	50µM*
CS(=O)(=O)N(CCc1ccccc1)CC(=O)N1CCN(Cc2ccc3c(c2)OCO3)CC1	-8%	-10%	-15%	5%	?
CCCCSc1nc2c(cc1C#N)CCC2	?	198%	154%	203%	4µM*
Cc1ccc(-c2c(C#N)c(N)nc3c2CCCCCC3)o1	3%	4%	-8%	20%	-37%[59 µM]
C#CCOCCOCCOCCNc1nc(N2CCN(C(=O)C([C@@H](C)CC)n3cc(C(N)CO)nn3)CC2)nc(N2CCN(C(=O)C([C@@H](C)CC)n3cc(C(N)COC(=O)C(F)(F)F)nn3)CC2)n1 (stereo partly drawn)	/	/	79µM*	21%	/
Cc1cc(C)n(-c2ccc(C(=O)Nc3cc(S(=O)(=O)N(C)C)ccc3Cl)cc2)n1	15%	5%	?	30%	79µM*
Cc1ccc2c(CNCc3ccc(C)o3)c(C(=O)O)n(Cc3ccc(F)cc3)c2c1	/	50µM*	?	-5%	?
CCN(CC)CCNC(=O)c1cc2ccccc2nc1Cl	-15%	79µM*	35µM*	-10%	?
COc1ccccc1/C=C/C(=O)NCC(=O)N=Nc1c(O)[nH]c2ccccc12	10%	?	18%	30%	49%
NS(=O)(=O)c1ccc(NC2=CC(c3ccc([N+](=O)[O-])cc3)N(c3ccc(S(N)(=O)=O)cc3)C2=O)cc1 (stereo not drawn)	11µM*	?	-32%	2%	22µM*
O=[N+]([O-])c1ccccc1/C=N\N1CCN(Cc2ccccc2Cl)CC1	-18%	28µM*	35µM*	?	/
CCOC(=O)c1c(NC(=O)COc2c(C)cc(Cl)cc2Cl)sc2c1CCCC2	/	-6%	-5%	24%	-38%[59 µM]
CC(C)(C)c1nnc(NC(=O)CCn2cnc3ccccc3c2=O)s1	9%	-22%	-5%	38%	2%
O=C(CSc1nc2ccccc2c(=O)n1CCCN1CCOCC1)Nc1ccc2c(c1)OCO2	7%	-28%	-15%	16%	16%[12.7 µM]
O=C(COc1ccccc1[N+](=O)[O-])N1CCCc2ccccc21	-4%	-7%	-15%	19%	71µM*
CN1CCN(C(=S)c2cn(Cc3ccccc3F)c3ccccc23)CC1	-8%	?	?	2%	40µM*
COC(=O)/C(=C/c1cn(C)c2ccccc12)[N+](=O)[O-]	56µM*	?	/	/	?

Screening results as filed in PubChem.
